# Measured values published in PubChem BioAssay (NCATS).
# Values joined by “and” are separate entries in the source; they are usually repeats but may differ in a detail not shown here. Equal entries are not always repeated. Records with an inconclusive call do not appear. Active and inactive are the calls of the source. Unless noted, the call rests on the fitted dose curve; in most records, active means well fitted curve in the direction sought with a large enough effect; inconclusive means small, poorly fitted or top-dose-only effect, or another doubt; inactive means no such curve, though single readings can be large; an effect the other way counts as inactive or inconclusive.
# Columns and labels:
# [1] = qHTS Assay for Identifying Gametocytocidal Compounds (AID 743244);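 further: on the % scale 0 is the no-effect control and ±100 the full control effect; actives lower the fluorescent signal which means gametocytes are killed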; conditions: P. falciparum 3D7 stage III-V gametocytes, alamarBlue, 72 h; max response: stronger effect = lower value
# In short: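 P. falciparum 3D7 stage III–V gametocytes (20,000 cells/well) were exposed to compounds for 72 h at 37 °C, 5% CO2. AlamarBlue was then added for 24 h; decreased resorufin fluorescence (Ex 525/Em 598 nm) indicated loss of viability.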
# [2] = qHTS assay for measurement of the activity of small molecule inhibitors on Zika virus induced Caspase-3 activity in human iPSC derived neural progenitor cells (hNPCs) (AID 1224857); further: % of control where 0% means no effect; nearly all actives have a fitted effect of over 65% in size
# In short: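 hNPCs seeded 350 cells/well, cultured 16–20 h; compounds added 1 h before ZIKV (2 FFU/cell), 37 C 6 h. Caspase-Glo 3/7 luminescence after 30 min RT; % inhibition from induction scaled to uninfected (0%) and infected (100%) wells.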
# [3] = qHTS assay for measurement of the activity of small molecule inhibitors on Zika virus induced Caspase-3 activity in human astrocytoma cells (AID 1224859);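 further: plate controls were ZIKV-infected untreated cells for no effect and uninfected cells for full effect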
# In short: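 Luminescence read-out (Caspase-Glo 3/7, 30 min RT) of caspase activity in SNB-19 cells infected 6 h with ZIKV, 2 FFU/cell, after 1 h compound pretreatment; % inhibition from induction normalised to uninfected (0%) and infected (100%) wells.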
# [4] = qHTS assay to identify small molecule inhibitors of chordoma cells - UCH-1 (AID 1259355); further: on the % scale 0 is the no-effect control and ±100 the full control effect; nearly all actives have a fitted effect of over 55% in size
# In short: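 Luminescent ATP read-out (CellTiter-Glo, 30min at room temperature) measured viability of UCH-1 cells exposed for 48hr to test drugs at 15 concentrations, co-dosed with a five-agent combination of auranofin, camptothecin, doxorubicin, rubitecan and topotecan.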
# [5] = qHTS assay to identify small molecule inhibitors of chordoma cells - UCH-2 (AID 1259356); further: on the % scale 0 is the no-effect control and ±100 the full control effect
# [6] = biological target: Peroxisome proliferator-activated receptor alpha (Homo sapiens) (UniProt Q07869); test: qHTS assay for small molecule agonists of the peroxisome proliferator-activated receptor alpha (PPARalpha) signaling pathway (AID 651778); conditions: PathHunter PPARalpha complementation, chemiluminescence, 6 h; stronger effect = higher value; further: % of control where 0% means no effect
# In short: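 Cells plated at 2,000/well and held overnight at 37 C, 5% CO2, then compound added by pin tool for 6 hr; after PathHunter detection reagent and 60 min at room temperature, chemiluminescence from enzyme complementation was read.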
# [7] = qHTS assay for small molecule agonists of the antioxidant response element (ARE) signaling pathway measured by Nrf2-dependant transcriptional activity (AID 720636; active means well fitted curve in the direction sought with a large enough effect in the repeat runs; an effect the other way counts as inactive or inconclusive;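 further: HepG2 cells with an ARE-driven luciferase reporter; % of control where 0% means no effect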)
# In short: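 First, ARE-luc HepG2 cells attached for 6 hr at 37 C in 1% dialyzed FBS medium. Next, compound or DMSO was added and incubated 16 hr. Finally, ONE-Glo reagent was added and luminescence measured after 30 min.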
# [8] = qHTS assay for small molecule agonists of the antioxidant response element (ARE) signaling pathway measured by Nrf2-dependant transcriptional activity - cell viability counter screen (AID 720653; active means well fitted curve in the direction sought with a large enough effect in the repeat runs; an effect the other way counts as inactive or inconclusive; further: on the % scale 0 is the no-effect control and ±100 the full control effect); conditions: ARE-bla HepG2 viability, CellTiter-Glo ATP luminescence, 16 h; stronger effect = lower value
# In short: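 ARE-bla HepG2 cells (2,000/well) rested 5 hrs at 37C/5% CO2, then exposed to compounds in DMSO for 16 hrs. Viability was read in the same wells as intracellular ATP by luminescence, 30 min at room temperature after reagent addition.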
# [9] = qHTS assay for cell viability of HEK293 cells (AID 743288); conditions: ATP luminescence (CellTiter-Glo), 18 h, stronger effect = lower value; further: on the % scale 0 is the no-effect control and ±100 the full control effect; nearly all actives have a fitted effect of over 50% in size
# In short: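 Total intracellular ATP, measured with a luciferase-coupled reagent, indicates the number of viable HEK293 cells. Exposure to test chemicals lasts 18 h at 37 C in 1,536-well format at 2,000 cells/well.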
# [10] = qHTS assay for cell viability of the p53RE-bla HCT-116 cell line (AID 743292); further: on the % scale 0 is the no-effect control and ±100 the full control effect; nearly all actives have a fitted effect of over 55% in size
# In short: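 Quantitative high-throughput format: compounds in DMSO were pinned onto p53RE-bla HCT-116 cells (4,000/well) and incubated 16 h at 37 C. Total intracellular ATP, read by CellTiter-Glo luminescence, reflects viable cell number.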
# [11] = biological target: Nuclear receptor ROR-gamma (Homo sapiens) (UniProt P51449); test: qHTS assay for small molecule antagonists of the retinoid-related orphan receptor gamma (ROR-gamma) signaling pathway (AID 651802);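 further: luciferase reporter luminescence driven by ROR response element; on the % scale 0 is the no-effect control and ±100 the full control effect; nearly all actives have a fitted effect of over 60% in size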
# In short: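 CHO cells with TET-inducible ROR-gamma and RORE-luciferase reporter, dosed then doxycycline-induced. After 16 h at 37C, One-Glo luminescence read; decreased signal indicates antagonism.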
# [12] = qHTS assay for small molecule antagonists of the retinoid-related orphan receptor gamma (ROR-gamma) signaling pathway - cell viability counter screen (AID 720652; active means well fitted curve in the direction sought with a large enough effect in the repeat runs; an effect the other way counts as inactive or inconclusive;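 further: compound exposure lasted 16 hr before ATP read; on the % scale 0 is the no-effect control and ±100 the full control effect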)
# In short: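 CHO cells carrying TET-inducible ROR and RORE-luciferase reporter, plated 5 hr, then dosed with compound plus doxycycline. After 16 hr at 37 C, viability read as intracellular ATP by CellTiter-Glo luminescence.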
# [13] = qHTS profiling of the MIPE4 collection as inhibitors of Plasmodium falciparum (3D7) proliferation (AID 743344; call rule not given here;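 further: scaled between DMSO vehicle wells and 0.29 µM artemisinin as full inhibition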); conditions: P. falciparum 3D7 in erythrocytes, SYBR Green DNA fluorescence, 72 h; at 9.64 µM (top of the series) unless noted
# In short: (§1)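 Erythrocytes infected with P. falciparum (0.3% parasitemia, 2.5% hematocrit) incubated with compounds 72 h at 37 C, 5% CO2. Lysis with saponin/Triton buffer containing SYBR Green I, overnight at room temperature in the dark; DNA fluorescence (485/535 nm) normalised to 0.29 uM artemisinin and DMSO.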
# [14] = qHTS profiling of the MIPE4 collection as inhibitors of Plasmodium falciparum (DD2) proliferation (AID 743345; call rule not given here); conditions: P. falciparum Dd2 in erythrocytes, SYBR Green DNA, 72 h; at 9.64 µM (top of the series) unless noted
# In short: as §1
# [15] = qHTS profiling of the MIPE4 collection as inhibitors of Plasmodium falciparum (DD2) proliferation (Rep 2) (AID 743346; call rule not given here); conditions: P. falciparum Dd2 in erythrocytes, SYBR Green DNA, 72 h; at 9.64 µM (top of the series) unless noted
# In short: as §1
# [16] = qHTS profiling of the MIPE4 collection as inhibitors of Plasmodium falciparum (HB3) proliferation (AID 743347; call rule not given here;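 further: plate controls were DMSO vehicle wells for no effect and artemisinin wells for full effect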); conditions: P. falciparum HB3 in erythrocytes, SYBR Green DNA, 72 h; at 9.64 µM (top of the series) unless noted
# In short: as §1
# Chain of Nuclear receptor ROR-gamma (Homo sapiens) (P51449 whole entry, looked up): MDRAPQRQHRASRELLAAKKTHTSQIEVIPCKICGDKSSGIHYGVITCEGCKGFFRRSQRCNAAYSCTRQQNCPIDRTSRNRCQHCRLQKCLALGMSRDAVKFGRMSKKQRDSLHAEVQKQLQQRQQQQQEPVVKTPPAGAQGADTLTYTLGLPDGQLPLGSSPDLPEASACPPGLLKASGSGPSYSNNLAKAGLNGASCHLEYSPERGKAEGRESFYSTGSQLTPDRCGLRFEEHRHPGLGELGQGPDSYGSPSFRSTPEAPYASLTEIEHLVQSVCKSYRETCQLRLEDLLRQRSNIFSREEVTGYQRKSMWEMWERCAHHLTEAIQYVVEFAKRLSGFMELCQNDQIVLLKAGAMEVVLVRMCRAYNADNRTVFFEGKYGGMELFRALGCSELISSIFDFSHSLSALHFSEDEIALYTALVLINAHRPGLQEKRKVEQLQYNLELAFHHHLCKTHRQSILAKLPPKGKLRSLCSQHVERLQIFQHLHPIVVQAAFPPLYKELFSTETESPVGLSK
# Chain of Peroxisome proliferator-activated receptor alpha (Homo sapiens) (Q07869 whole entry, looked up): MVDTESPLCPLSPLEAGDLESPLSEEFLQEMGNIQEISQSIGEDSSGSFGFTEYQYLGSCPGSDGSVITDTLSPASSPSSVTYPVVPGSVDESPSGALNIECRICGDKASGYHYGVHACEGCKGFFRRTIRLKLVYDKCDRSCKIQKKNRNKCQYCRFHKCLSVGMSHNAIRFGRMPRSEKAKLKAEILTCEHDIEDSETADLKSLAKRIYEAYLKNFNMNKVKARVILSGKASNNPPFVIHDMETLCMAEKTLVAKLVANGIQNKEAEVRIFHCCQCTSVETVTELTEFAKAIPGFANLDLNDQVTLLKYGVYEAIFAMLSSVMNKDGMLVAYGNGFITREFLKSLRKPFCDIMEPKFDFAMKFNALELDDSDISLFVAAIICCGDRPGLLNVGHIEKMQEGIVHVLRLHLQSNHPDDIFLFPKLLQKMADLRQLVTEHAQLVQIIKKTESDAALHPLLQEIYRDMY
structure (smiles),measurement,setting,value
Cc1ccsc1/C=C/C1=NCCCN1C,max response,[1],6.27% (inactive)
same,outcome,[2],inactive
same,outcome,[3],inactive
same,outcome,[4],inactive
CC(=O)N[C@H]1[C@H]([C@H](O)[C@H](O)CO)OC(C(=O)O)=C[C@@H]1N=C(N)N,max response,[1],5.37% (inactive)
same,outcome,[2],inactive
same,outcome,[3],inactive
same,outcome,[4],inactive
O=C(/C=C/c1ccc(O)c(O)c1)O[C@@H]1C[C@@](OC(=O)/C=C/c2ccc(O)c(O)c2)(C(=O)O)C[C@@H](O)[C@@H]1O,max response,[1],3.41% (inactive)
same,outcome,[2],inactive
same,outcome,[3],inactive
same,outcome,[4],inactive
O=C(O)C(S)C(S)C(=O)O (centres undefined),outcome,[2],inactive
same,outcome,[4],inactive
same,outcome,[5],inactive
CNc1c2c(nn1C)CCCC2,max response,[1],6.79% (inactive)
same,outcome,[2],inactive
same,outcome,[3],inactive
same,outcome,[4],inactive
CC[N+](CC)(CC(=O)Nc1c(C)cccc1C)Cc1ccccc1,max response,[6],1.81% (inactive)
same,outcome,[7],inactive
same,max response,[8],-0.181% (inactive)
same,max response,[1],7.32% (inactive)
same,max response,[9],-11.2% (inactive)
same,outcome,[10],inactive
same,outcome,[2],inactive
same,outcome,[3],inactive
same,outcome,[4],inactive
OCC(O)CS (centres undefined),max response,[1],0.0928% (inactive)
same,outcome,[2],inactive
same,outcome,[3],inactive
same,outcome,[4],inactive
CC(=O)NS(=O)(=O)c1ccc(N)cc1,max response,[6],-6.08% (inactive)
same,outcome,[11],inactive
same,outcome,[7],inactive
same,outcome,[12],inactive
same,max response,[8],-11.8% (inactive)
same,max response,[1],2.53% (inactive)
same,max response,[9],-3.22% (inactive)
same,outcome,[10],inactive
same,outcome,[2],inactive
same,outcome,[3],inactive
same,outcome,[4],inactive
O=C(O)[C@@H]1[C@H]2C[C@H]3c4[nH]c5ccccc5c4CCN3C[C@@H]2CC[C@@H]1O,max response,[1],-6.8% (inactive)
same,outcome,[2],inactive
same,outcome,[3],inactive
same,outcome,[4],inactive
CC(=O)SC[C@@H](Cc1ccccc1)C(=O)NCC(=O)OCc1ccccc1,max response,[1],3.78% (inactive)
same,outcome,[2],inactive
same,outcome,[3],inactive
same,outcome,[4],inactive
CCCCCCCCCCCCCCCCCCO,max response,[6],-0.423% (inactive)
same,outcome,[7],inactive
same,max response,[8],2.19% (inactive)
same,max response,[1],4.31% (inactive)
same,max response,[9],-6.21% (inactive)
same,outcome,[2],inactive
same,outcome,[3],inactive
same,outcome,[4],inactive
COc1ccc(C(=O)NCc2ccc(OCCN(C)C)cc2)cc1OC,max response,[1],7.72% (inactive)
same,outcome,[2],inactive
same,outcome,[3],inactive
same,outcome,[4],inactive
CCN(CC)CC1CCCCN1CC(=O)N1c2ccccc2C(=O)Nc2cccnc21 (centres undefined),max response,[1],3.31% (inactive)
same,outcome,[2],inactive
same,outcome,[3],inactive
same,outcome,[4],inactive
CC1CCN(CCCC(=O)c2ccc(F)cc2)CC1,max response,[1],1.92% (inactive)
same,outcome,[2],inactive
same,outcome,[3],inactive
same,outcome,[4],inactive
C[C@@H]1CCC[C@H](C)N1,max response,[1],20.8% (inactive)
same,outcome,[2],inactive
same,outcome,[3],inactive
same,outcome,[4],inactive
CCCOC(=O)c1ccc(N)cc1,max response,[1],-6.49% (inactive)
same,outcome,[2],inactive
same,outcome,[3],inactive
same,outcome,[4],inactive
O=C(c1ccccc1)C(O)c1ccccc1 (centres undefined),max response,[6],-1.85% (inactive) and -1.14% (inactive)
same,outcome,[11],inactive
same,outcome,[7],inactive
same,outcome,[12],inactive
same,max response,[8],-4.04% (inactive) and -7.26% (inactive)
same,max response,[1],0.61% (inactive)
same,max response,[9],0.203% (inactive) and -6.25% (inactive)
same,outcome,[10],inactive
same,outcome,[2],inactive
same,outcome,[4],inactive
same,outcome,[5],inactive
Cc1c(N(C)C)c(=O)n(-c2ccccc2)n1C,max response,[6],-3.72% (inactive) and 2.35% (inactive)
same,outcome,[11],inactive
same,outcome,[7],inactive
same,outcome,[12],inactive
same,max response,[8],-0.437% (inactive) and -7.96% (inactive)
same,max response,[1],-4.29% (inactive)
same,max response,[9],1.77% (inactive) and -15.3% (inactive)
same,outcome,[10],inactive
same,outcome,[2],inactive
same,outcome,[4],inactive
same,outcome,[5],inactive
COC(=O)N/N=C/c1c[n+]([O-])c2ccccc2[n+]1[O-],max response,[1],5.03% (inactive)
same,outcome,[2],inactive
same,outcome,[4],inactive
same,outcome,[5],inactive
CC1(c2ccccc2)OC(C(=O)O)=CC1=O (centres undefined),max response,[1],25.1% (inactive)
same,outcome,[2],inactive
same,outcome,[4],inactive
CC(C)CCCC(C)CCCC(C)CCCCC(C)CCCC(C)CCCC(C)C (centres undefined),max response,[1],5.26% (inactive)
same,outcome,[2],inactive
same,outcome,[4],inactive
same,outcome,[5],inactive
Cc1cccc(C(=O)O)c1O,max response,[1],2.78% (inactive)
same,outcome,[2],inactive
same,outcome,[4],inactive
same,outcome,[5],inactive
Nc1ccc(S(=O)(=O)c2ccc(N)cc2)cc1,max response,[6],-8.33% (inactive) and -0.873% (inactive)
same,outcome,[11],inactive
same,outcome,[7],inactive
same,outcome,[12],inactive
same,max response,[8],-3.28% (inactive) and -10.9% (inactive)
same,max response,[1],-3.88% (inactive)
same,max response,[9],-5.62% (inactive) and -11.7% (inactive)
same,outcome,[10],inactive
same,"parasite growth, % of DMSO control",[13],91.3%
same,"parasite growth remaining, % of DMSO control (lower = more inhibition)",[14],103%
same,"parasite growth, % of control (lower = inhibition)",[15],101%
same,"growth, % of control",[16],100%
same,outcome,[2],inactive
same,outcome,[4],inactive
same,outcome,[5],inactive
CC1(C)[C@@H](OC(=O)CCC(=O)O)CC[C@]2(C)[C@H]3C(=O)C=C4[C@@H]5C[C@@](C)(C(=O)O)CC[C@]5(C)CC[C@@]4(C)[C@]3(C)CC[C@@H]12,max response,[1],-6.25% (inactive)
same,outcome,[2],inactive
same,outcome,[4],inactive
same,outcome,[5],inactive
Cc1cc(-n2nc3ccc(Cl)cc3n2)c(O)c(C(C)(C)C)c1,max response,[1],-8.61% (inactive)
same,outcome,[2],inactive
same,outcome,[4],inactive
same,outcome,[5],inactive
